This is an account of results in PubChem BioAssay AID1259422 (The Scripps Research Institute Molecular Screening Center, 2018).

By inhibition is commonly meant the drop in the measured response relative to a control, in per cent.

Screen size: about 640,000 compounds; about 9,300 (1.5%) were called active. The entries come from a sample that favours actives as a whole. Unmarked numbers belong to inactive results. Rule as the data show it: active = inhibition above about 32%; inactive = the rest.

A short description of the experiment: TEAD-YAP interaction inhibition, primary screen, TEAD-YAP interaction inhibitor project, luminescence, HEK-TIYL cells (AID 1259422).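 Also: 0% = median of test compound wells and 100% = reference inhibitor wells.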 The conditions noted are these: TEAD-Gal4/YAP UAS-luciferase luminescence, at 9.12 µM, stronger effect = higher value.
With `CC(C)(O)C#CC(O)c1cccc([N+](=O)[O-])c1` (stereo not given), the inhibition is -0.86%. The result for `N#CC1=C(SCC(=O)Nc2nccs2)NC(=O)CC1c1cccs1` (stereo not given) reads 5.49%; that for `Cc1ccc2cc(C#N)c(SCC(=O)N3CC(=O)Nc4ccccc43)nc2c1C`, 63.3% (active).

Regarding `O=C(Nc1cccc2c1C(=O)c1ccccc1C2=O)c1ccc(F)cc1`, the inhibition was -2.6%.

Regarding `COc1cc2nc(/C=C/c3ccco3)oc(=O)c2cc1OC`, the inhibition was 0.76%. For `CCc1ccccc1Nc1cc(C)nc2ncnn12` the value was -7.4%; for `CN(C(=O)c1cccs1)C(Cc1ccccc1)C1CCN(C(=O)C2CCOC2)CC1` (stereo not given), -13%; for `CN1CCN(c2cc(NCCCC(=O)O)c3c4c(onc24)-c2ccccc2C3=O)CC1`, 11.3%. Consider `CCC(CO)Nc1ccc2ncc(-c3ccc(N4CCOCC4)cc3)n2n1` (stereo not given), for which the inhibition was -1.73%. For `CNC(=O)c1ccccc1Nc1cc(NC(=O)C(F)(F)c2ccccc2)ncc1C(F)(F)F`, the inhibition was 41.9% (active). The result for `COCCNC(=O)c1oc2ccc3c(c2c1C)C(=O)CC1(CCCC1)O3` reads -23.1%; that for `COc1ccccc1N1CCN(C(=O)CSCc2ccccc2C)CC1`, -42.5%; that for `CCOC(=O)C1=C(C)N=c2s/c(=C\c3ccc(-c4ccc([N+](=O)[O-])cc4OC)o3)c(=O)n2C1c1ccccc1` (stereo not given), -12.5%. As to `COc1ccccc1N1CCN(C(=O)CSc2nc3ccccc3c(=O)n2Cc2cccs2)CC1`, the inhibition is -7.66%.

Regarding `O=C(N/N=C\c1ccc([N+](=O)[O-])c(O)c1)c1ccc2c(c1)OCO2`, the inhibition was 42.6% (active).

In the case of `COc1cc(Nc2ccnc(Nc3ccncc3)n2)cc(OC)c1OC`, the inhibition was 3.91%. Consider `CNC(=O)c1ccccc1Nc1cc(NC(=O)Cc2ccc([N+](=O)[O-])cc2)ncc1C(F)(F)F`, for which the inhibition is 78.8% (active).

Consider `O=C(Cc1cc(=O)[nH]c(=O)[nH]1)NCCCc1ccccc1`, for which the inhibition is -5.86%. As to `COc1cccc(CNC(=O)c2[nH]c3cc(-c4cn[nH]c4)ccc3c2CN(C)Cc2ccccc2)c1`, the inhibition is -12.2%. For `COc1ccc(C(=O)/C=C/Nc2cccc(C(C)O)c2)cc1` (stereo not given) the value was -59.6%; for `COc1ccc(C(=O)/C=C/Nc2ccccn2)cc1`, 53.5% (active). The result for `COc1ccccc1NC(=O)c1oc2cccnc2c1NC(=O)c1ccc(Cl)cc1` reads -6.82%; that for `O=C(O)CCN1C(=O)/C(=C\c2ccc(C(=O)O)cc2)SC1=S`, -5.44%; that for `Cc1ccc(NC(=O)/C(=C/c2ccc(Cl)cc2)NC(=O)c2ccco2)cc1`, -3.43%. For `O=C(CSc1nnc(NC(=O)C2CCC2)s1)NCc1cccs1` the value was 5.18%; for `CCS(=O)(=O)c1cc([N+](=O)[O-])c(Sc2ccccc2N)s1`, 75.8% (active). For the compound `Cc1ccc(OCCSc2nc(N)cc(=O)[nH]2)cc1`, the inhibition was -7.78%. For `Cc1ccc(C)c(C(=O)NCc2nc(-c3ccccc3)no2)c1` the value was 9.38%. Turning to `COc1cc(Nc2nc(Nc3cc(OC)c(OC)c(OC)c3)c3[nH]cnc3n2)cc(OC)c1OC`, the inhibition is 8.81%.

As for `CC(=O)NC(NC(C)=O)c1cccnc1`, the inhibition is -0.95%.

Consider `O=C(c1cc(N2CCOCC2)nc2ccccc12)N1CCN(c2cccc(Cl)c2)CC1`, for which the inhibition is -4.93%. On to `CC(C)(C)c1ccc(C(=O)NNC(=O)c2ccccn2)cc1`, for which the inhibition is 41.6% (active). The result for `CCOC(=O)N1CCN(C(=O)c2ccc3c(=O)n(Cc4ccccc4Cl)c(=S)[nH]c3c2)CC1` reads -2.49%. For `COc1ccccc1N1C(=O)C2C(C(C)=O)=NN(c3cccc(Cl)c3)C2C1=O` (stereo not given) the value was 2.39%. The result for `c1ccc(CNc2nc(N3CCN(c4ccccn4)CC3)nc3c2ncn3-c2ccsc2)cc1` reads -1.71%; that for `Cc1nc(C)n(-c2ccc(Nc3ncc4ccc(-c5cnn(C)c5)cc4n3)cc2)n1`, 84.9% (active); that for `COc1ccc(-c2cc(C(=O)NC3CCCC(C)C3C)c3ccccc3n2)cc1` (stereo not given), 1.88%. `CCN(CC)c1ccc2cc(-c3csc(-c4nc(-c5cc6ccc(N(CC)CC)cc6oc5=O)cs4)n3)c(=O)oc2c1`: the inhibition was 4.64%.

Take `COc1cccc(/C=N/NC(=O)c2cccc(NC(=O)c3ccc(F)cc3)c2)c1O`: the inhibition was 28.7%.

Consider `N#CC1=C(N)Oc2ccc3ncccc3c2C1c1ccccc1F` (stereo not given), for which the inhibition was 50.8% (active). The result for `O=C(NC1CCN(Cc2ccccc2)CC1)c1ccc(-c2ccccc2)s1` reads -22.3%; that for `CC(=O)/C(C(=N)N1CCN(c2cccc(Cl)c2)CC1)=C(/C)O`, -6.64%. The result for `COc1cccc(OC)c1C(=O)Nc1ccc(C)cc1` reads -5.7%.

For the compound `O=C1c2cc(S(=O)(=O)N3CCCC3)ccc2-c2ccc(S(=O)(=O)N3CCCC3)cc21`, the inhibition is -1.36%. Consider `Cc1c(-n2c(-c3ccco3)nc3ccccc3c2=O)c(=O)n(-c2ccccc2)n1C`, for which the inhibition is -10.7%. The result for `O=C(NNS(=O)(=O)c1cccc([N+](=O)[O-])c1)C1CCCCC1` reads -1.44%; that for `Cc1ccc(Nc2nc(N/N=C/c3ccccc3O)nc(N3CCOCC3)n2)cc1Cl`, -11%; that for `CSCCC(=O)Nc1nc2ccccc2[nH]1`, -12.9%.

Turning to `CCC(CC)NS(=O)(=O)c1ccccc1[N+](=O)[O-]`, the inhibition was 12.2%. Consider `CNC(=O)c1ccccc1Nc1ccnc(Nc2ccc(N3CCOCC3)cc2)c1`, for which the inhibition is 8.21%. For `COc1ccc(NC(=O)C2Cc3ccccc3CN2S(=O)(=O)c2ccc(C)cc2)cc1` (stereo not given) the value was 12.4%.

On to `Cc1c(C2=N/C(=C/c3cccc(Cl)c3Cl)C(=O)O2)cccc1[N+](=O)[O-]`, for which the inhibition was -5.1%. For `O=C(O)c1cc(-c2ccc(-c3ccccc3)cc2)nc2ccccc12` the value was 84.8% (active). As to `CCOC(=O)c1cnc2c(C)c(C)ccc2c1NCCCN(C)C`, the inhibition is 81.7% (active). Regarding `COc1cccc(/C=N/NC(=O)/C(=C/c2ccccc2)NC(=O)c2ccccc2)c1O`, the inhibition was 21.1%. The result for `COc1ccc(NC(=O)CS(=O)CC(=O)Nc2ccccc2-c2ccccc2)cc1` (stereo not given) reads -6.02%; that for `Cc1cccc(NC(=O)CSc2nc3ccc([N+](=O)[O-])cc3[nH]2)c1`, 8.94%; that for `Cc1ccc(-c2nc(CSCC(=O)NC3CCN(Cc4ccccc4)CC3)c(C)o2)cc1`, 33.9% (active). For `CCCn1c(=N)c(C(=O)OCC)cc2c(=O)n3cc(C)ccc3nc21`, the inhibition was 1.52%. Turning to `CCOc1ccc(Br)cc1S(=O)(=O)Nc1ccccc1C(=O)O`, the inhibition was 3.25%. The result for `Cn1c(=O)c2c(nc(N(CCO)CCO)n2Cc2cccc3ccccc23)n(C)c1=O` reads -5.12%; that for `CN(C(=S)Nc1ccc(Cl)cc1)c1c(N)n(Cc2ccccc2)c(=O)[nH]c1=O`, -0.81%. With `COc1cccc(Nc2nnc(Cc3ccc(Cl)cc3)c(=O)[nH]2)c1`, the inhibition is 7.31%.

Regarding `COc1ccc(-n2cc(C(=O)N3CCN(c4cccc(Cl)c4)CC3)c3ccccc3c2=O)cc1`, the inhibition is 0.04%. The result for `COc1ccc(C2CC(=O)C3=C(C2)Nc2ccccc2NC3c2cc3c(cc2[N+](=O)[O-])OCO3)cc1` (stereo not given) reads -38.4%. The result for `N#Cc1c(NC(=O)c2cc3ccccc3c(=O)o2)sc2c1CCCCC2` reads 4.91%; that for `COc1ccc(OC)c(C(=O)c2coc3ccc(OC)cc23)c1`, 1.14%. `Cc1ccc2nc(-c3ccc(NC(=O)CSc4n[nH]c(N)n4)cc3)sc2c1`: the inhibition was 48.5% (active). The result for `N#CC1=C(N)Oc2n[nH]c(-c3ccc(Cl)cc3)c2C1c1ccc2c(c1)OCO2` (stereo not given) reads 12.5%; that for `Cc1cc(N2CCCC2)nc2ccc(NC(=S)NCC3CCCO3)cc12` (stereo not given), -6.91%; that for `CC(C)CCNS(=O)(=O)c1ccc2[nH]c3nc4nc(-c5ccc(Br)cc5)cn4nc3c2c1`, 6.91%.

In the case of `COc1ccc(-c2cn3ccc(C)cc3n2)cc1F`, the inhibition is 78.7% (active).

Regarding `CCC1CCCCN1C(=O)Cn1c2ccccc2c(=O)c2cc(C)ccc21` (stereo not given), the inhibition was -3.07%.

As to `COc1cc2nc(Nc3cccc(N(C)C)c3)nc(Nc3cc(OC)c(OC)c(OC)c3)c2cc1OC`, the inhibition was -1.74%. As for `O=C(N/N=C/c1ccc(Cl)cc1)c1ccccc1F`, the inhibition is -4.81%.

As for `CCCCCCCc1ccc(C(=O)Oc2ccc(Br)cc2)cc1`, the inhibition is 8.27%. On to `O=[N+]([O-])/C=C\c1ccc(N2CCCCC2)cc1`, for which the inhibition was 31.3%.

Consider `C=CCn1c(=O)c(C(=O)Nc2cccc(Cl)c2)c(O)c2ccccc21`, for which the inhibition was 3.7%. For `O=C(CSc1cccc[n+]1[O-])Nc1nc2ccccc2s1` the value was 3.26%. For `Cc1cc(C)n2nc(SCC(=O)NCCCN3CCCC3=O)nc2n1` the value was 6.95%; for `CC(=O)c1c(C)[nH]c(C(=O)Nc2ccc(Cl)c(C(F)(F)F)c2)c1C`, 3.78%. For `c1coc(CNc2ncnc3ccccc23)c1` the value was 36.3% (active).

In the case of `O=C(Nc1ccc(F)c(F)c1)c1ccc(N2CC3CC(C2)c2cccc(=O)n2C3)c(NC(=O)c2cccc(C(F)(F)F)c2)c1` (stereo not given), the inhibition is -14.9%. For `CC(C)N(C(=O)NCCC(=O)c1ccc(F)cc1)C(C)C` the value was -1.1%; for `Cn1c(-c2ccco2)nc2cc3ccccc3cc21`, 90.5% (active); for `O=C(c1ccccc1F)N1CCc2nnc(Cc3ccccc3)n2CC1`, 6.95%.

Consider `COc1ccc(Cn2c(SCC(=O)NCCc3ccc(OC)c(OC)c3)nc3ccsc3c2=O)cc1`, for which the inhibition was 11.1%.

In the case of `COc1ccc(S(=O)(=O)NCCN)cc1`, the inhibition is 4.56%. For `COc1cc(OC)cc(-n2nc(C(=O)N3CCN(c4cccc(Cl)c4)CC3)c3ccccc3c2=O)c1`, the inhibition was 9.86%. The result for `CC(=O)N1CCc2c(sc(NC(=O)CCSc3ccccc3)c2C(N)=O)C1` reads 3.99%. For `COc1ccc(C(=O)Nc2ccc3nc(N4CCCCC4)cc(C)c3c2)cc1OC` the value was -0.5%; for `COc1cc(Nc2nc(NCc3nc4ccccc4[nH]3)c3ncn(C(C)C)c3n2)cc(OC)c1OC`, 47.9% (active). The result for `Cc1cnc(Nc2ccc(C(F)(F)F)cc2)nc1Nc1ccccc1` reads 11.3%. As to `O=C(COc1coc(CN2CCN(c3ccccc3F)CC2)cc1=O)N1CCCCCC1`, the inhibition is -0.51%. The result for `COc1cccc(Nc2nc(-c3cc4cccc(OC)c4oc3=O)cs2)c1` reads -12.4%.
